Reference: the supplement of paper PMC10849652
Targets with a hit are over-represented here; the source holds about 8,800 in all. About 0.5% of all pairs of compound and target were hits. Values without a mark were called inactive.

Key:
Test in all cases: log2 fold change, soluble protein after heating vs DMSO (PISA); higher = thermal stabilisation; K562 lysate, 10 uM; active = over 0.2 and 3.5 SD of the protein, either way, in both replicates (recomputed)
nilotinib = compound: Cc1cn(-c2cc(NC(=O)c3ccc(C)c(Nc4nccc(-c5cccnc5)n4)c3)cc(C(F)(F)F)c2)cn1 [nilotinib]
In short: (§1)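 A 30 min treatment with 10 μM compound was applied to crude K562 extract at 1 mg/mL protein in PBS pH 7.4 with 1 mM MgCl2. Heating for 3 min spanned 48°C-58°C, after which aliquots were pooled, adjusted to 0.5% NP-40 at 4°C and spun at 21,000xg for 90 min. TMTpro 16plex LC-MS/MS of the supernatant, with channel sums equalised, gave values recorded as log-two fold change in thermal stability against solvent controls, from duplicates.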

[1] = compound: Cc1nc(Nc2n[nH]c3c2CN(C(=O)N[C@H](CN(C)C)c2ccccc2)C3(C)C)c2sccc2n1
In short: as §1

dasatinib = compound: Cc1nc(Nc2ncc(C(=O)Nc3c(C)cccc3Cl)s2)cc(N2CCN(CCO)CC2)n1 [dasatinib]
In short: as §1

[2] = compound: Cc1ncc(-c2ccnc(Nc3ccc(S(C)(=O)=O)cc3)n2)n1C(C)C
In short: as §1

[3] = compound: Cn1cc(-c2ccc3c(c2)CCN3C(=O)Cc2cccc(C(F)(F)F)c2)c2c(N)ncnc21
In short: as §1

quisinostat = compound: Cn1cc(CNCC2CCN(c3ncc(C(=O)NO)cn3)CC2)c2ccccc21 [quisinostat]
In short: as §1

tipifarnib = compound: Cn1cncc1[C@@](N)(c1ccc(Cl)cc1)c1ccc2c(c1)c(-c1cccc(Cl)c1)cc(=O)n2C [tipifarnib]
In short: as §1

[4] = compound: NC(=O)Nc1cc(-c2cccc(F)c2)sc1C(=O)N[C@H]1CCCNC1
In short: as §1

[5] = compound: NC(=O)c1cnc(N[C@@H]2CCCC[C@@H]2N)nc1Nc1cccc(-n2nccn2)c1
In short: as §1

[6] = compound: NC1(c2ccc(-c3nc4ccn5c(=O)[nH]nc5c4cc3-c3ccccc3)cc2)CCC1
In short: as §1

[7] = compound: NCC(=O)Nc1ccc(-n2nc(C(F)(F)F)cc2-c2ccc3c(ccc4ccccc43)c2)cc1
In short: as §1

vorinostat = compound: O=C(CCCCCCC(=O)Nc1ccccc1)NO [vorinostat]
In short: as §1

silmitasertib = compound: O=C(O)c1ccc2c(c1)nc(Nc1cccc(Cl)c1)c1ccncc12 [silmitasertib]
In short: as §1

[8] = compound: O=C1NC(=O)C(c2cnc3ccccn23)=C1c1cn2c3c(cc(F)cc13)CN(C(=O)N1CCCCC1)CC2
In short: as §1

entospletinib = compound: c1cn2cc(-c3ccc4cn[nH]c4c3)nc(Nc3ccc(N4CCOCC4)cc3)c2n1 [entospletinib]
In short: as §1

Chain of UniProt Q4G0T1 (Q4G0T1 whole entry, looked up): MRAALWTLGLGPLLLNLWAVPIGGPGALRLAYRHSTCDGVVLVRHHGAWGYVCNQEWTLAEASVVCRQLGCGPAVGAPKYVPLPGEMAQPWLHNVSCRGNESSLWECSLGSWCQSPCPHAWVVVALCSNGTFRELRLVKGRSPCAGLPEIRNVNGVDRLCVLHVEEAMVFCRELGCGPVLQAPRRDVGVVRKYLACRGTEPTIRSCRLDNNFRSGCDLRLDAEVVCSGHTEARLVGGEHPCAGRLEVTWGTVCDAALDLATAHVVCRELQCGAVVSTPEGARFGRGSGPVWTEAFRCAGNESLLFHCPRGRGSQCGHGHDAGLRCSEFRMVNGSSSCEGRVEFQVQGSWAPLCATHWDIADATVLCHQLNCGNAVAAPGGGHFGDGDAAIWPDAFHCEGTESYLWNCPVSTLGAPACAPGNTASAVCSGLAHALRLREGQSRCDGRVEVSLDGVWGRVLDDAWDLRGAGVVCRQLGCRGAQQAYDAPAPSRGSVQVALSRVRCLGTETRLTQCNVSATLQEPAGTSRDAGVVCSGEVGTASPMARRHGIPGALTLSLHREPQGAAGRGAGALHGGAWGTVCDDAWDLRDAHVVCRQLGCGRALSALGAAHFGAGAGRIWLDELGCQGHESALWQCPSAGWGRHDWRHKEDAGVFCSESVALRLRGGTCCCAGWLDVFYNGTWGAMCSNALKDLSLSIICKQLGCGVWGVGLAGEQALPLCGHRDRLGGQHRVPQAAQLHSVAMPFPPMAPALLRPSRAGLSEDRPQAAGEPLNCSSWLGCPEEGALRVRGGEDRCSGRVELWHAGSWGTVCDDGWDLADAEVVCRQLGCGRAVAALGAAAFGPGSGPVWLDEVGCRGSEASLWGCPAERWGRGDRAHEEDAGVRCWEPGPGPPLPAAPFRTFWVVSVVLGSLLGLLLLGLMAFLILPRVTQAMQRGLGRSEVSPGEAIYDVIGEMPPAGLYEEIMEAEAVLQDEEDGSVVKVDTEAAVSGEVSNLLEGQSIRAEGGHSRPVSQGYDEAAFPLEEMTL
Chain of UniProt Q15054 (Q15054 whole entry, looked up): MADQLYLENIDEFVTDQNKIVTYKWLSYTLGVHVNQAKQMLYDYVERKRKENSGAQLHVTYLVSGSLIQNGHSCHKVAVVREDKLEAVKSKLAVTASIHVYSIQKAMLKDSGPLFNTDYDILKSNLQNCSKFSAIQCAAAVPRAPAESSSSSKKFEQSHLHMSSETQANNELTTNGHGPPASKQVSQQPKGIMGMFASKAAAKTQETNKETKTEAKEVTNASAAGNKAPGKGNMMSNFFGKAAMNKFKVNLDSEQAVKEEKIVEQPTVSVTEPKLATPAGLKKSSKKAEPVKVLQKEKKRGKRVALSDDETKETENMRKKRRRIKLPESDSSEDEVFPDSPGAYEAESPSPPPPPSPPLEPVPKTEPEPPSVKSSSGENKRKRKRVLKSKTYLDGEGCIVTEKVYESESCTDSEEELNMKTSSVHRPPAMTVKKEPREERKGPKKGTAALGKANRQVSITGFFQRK
Chain of UniProt Q9Y2I7 (Q9Y2I7 whole entry, looked up): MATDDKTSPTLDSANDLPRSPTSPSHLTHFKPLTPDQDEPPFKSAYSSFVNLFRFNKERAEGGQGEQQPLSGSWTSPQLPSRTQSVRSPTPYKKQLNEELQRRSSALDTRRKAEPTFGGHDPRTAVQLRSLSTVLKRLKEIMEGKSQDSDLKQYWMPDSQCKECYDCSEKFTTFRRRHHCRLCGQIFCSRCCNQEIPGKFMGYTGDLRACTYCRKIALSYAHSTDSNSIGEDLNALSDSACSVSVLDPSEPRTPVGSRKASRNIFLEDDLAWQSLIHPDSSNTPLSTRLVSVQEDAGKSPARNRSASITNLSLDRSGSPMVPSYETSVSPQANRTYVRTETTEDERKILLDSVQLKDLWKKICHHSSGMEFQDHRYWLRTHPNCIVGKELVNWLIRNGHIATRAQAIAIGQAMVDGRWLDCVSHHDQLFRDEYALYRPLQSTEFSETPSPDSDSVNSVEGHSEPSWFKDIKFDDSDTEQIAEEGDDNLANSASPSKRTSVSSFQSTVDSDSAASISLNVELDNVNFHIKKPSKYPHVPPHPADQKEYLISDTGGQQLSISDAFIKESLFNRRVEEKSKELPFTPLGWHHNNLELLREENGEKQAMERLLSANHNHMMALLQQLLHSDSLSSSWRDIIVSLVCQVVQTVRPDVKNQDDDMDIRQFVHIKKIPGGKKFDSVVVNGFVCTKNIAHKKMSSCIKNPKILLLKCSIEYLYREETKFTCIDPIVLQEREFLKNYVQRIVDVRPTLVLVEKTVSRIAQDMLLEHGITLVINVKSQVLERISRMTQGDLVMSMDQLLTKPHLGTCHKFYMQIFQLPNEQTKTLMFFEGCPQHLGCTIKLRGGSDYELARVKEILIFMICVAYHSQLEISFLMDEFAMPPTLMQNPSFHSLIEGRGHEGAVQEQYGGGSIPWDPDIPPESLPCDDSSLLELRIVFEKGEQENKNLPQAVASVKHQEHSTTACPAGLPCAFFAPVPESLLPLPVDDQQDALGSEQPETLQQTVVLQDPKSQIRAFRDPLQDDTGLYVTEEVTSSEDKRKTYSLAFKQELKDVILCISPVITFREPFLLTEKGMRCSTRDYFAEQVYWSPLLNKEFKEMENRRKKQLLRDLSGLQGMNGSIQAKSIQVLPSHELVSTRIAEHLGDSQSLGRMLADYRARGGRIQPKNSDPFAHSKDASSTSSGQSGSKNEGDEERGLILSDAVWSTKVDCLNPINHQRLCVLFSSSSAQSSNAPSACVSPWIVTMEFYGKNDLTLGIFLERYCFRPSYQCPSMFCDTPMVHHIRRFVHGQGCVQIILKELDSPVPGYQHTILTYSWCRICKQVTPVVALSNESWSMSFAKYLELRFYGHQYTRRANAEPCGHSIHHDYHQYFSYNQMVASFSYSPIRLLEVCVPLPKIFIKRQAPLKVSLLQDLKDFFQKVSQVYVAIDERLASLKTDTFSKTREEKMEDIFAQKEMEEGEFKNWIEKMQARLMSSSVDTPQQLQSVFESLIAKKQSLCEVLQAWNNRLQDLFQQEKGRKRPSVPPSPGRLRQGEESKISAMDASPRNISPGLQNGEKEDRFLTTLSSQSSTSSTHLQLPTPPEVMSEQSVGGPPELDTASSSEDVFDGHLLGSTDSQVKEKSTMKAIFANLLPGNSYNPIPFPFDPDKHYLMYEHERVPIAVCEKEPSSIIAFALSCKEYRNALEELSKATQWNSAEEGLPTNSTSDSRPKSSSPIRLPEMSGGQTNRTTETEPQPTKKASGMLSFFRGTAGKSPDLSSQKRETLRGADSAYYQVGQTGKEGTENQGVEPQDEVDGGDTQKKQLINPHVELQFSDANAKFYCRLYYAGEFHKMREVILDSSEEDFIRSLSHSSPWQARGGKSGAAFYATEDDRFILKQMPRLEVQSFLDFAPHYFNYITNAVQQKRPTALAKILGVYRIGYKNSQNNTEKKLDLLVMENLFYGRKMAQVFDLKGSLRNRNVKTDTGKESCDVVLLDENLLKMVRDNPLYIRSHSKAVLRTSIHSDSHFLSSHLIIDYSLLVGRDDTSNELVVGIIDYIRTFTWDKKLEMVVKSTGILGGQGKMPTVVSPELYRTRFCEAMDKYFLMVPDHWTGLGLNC
Chain of UniProt Q9BZE2 (Q9BZE2 whole entry, looked up): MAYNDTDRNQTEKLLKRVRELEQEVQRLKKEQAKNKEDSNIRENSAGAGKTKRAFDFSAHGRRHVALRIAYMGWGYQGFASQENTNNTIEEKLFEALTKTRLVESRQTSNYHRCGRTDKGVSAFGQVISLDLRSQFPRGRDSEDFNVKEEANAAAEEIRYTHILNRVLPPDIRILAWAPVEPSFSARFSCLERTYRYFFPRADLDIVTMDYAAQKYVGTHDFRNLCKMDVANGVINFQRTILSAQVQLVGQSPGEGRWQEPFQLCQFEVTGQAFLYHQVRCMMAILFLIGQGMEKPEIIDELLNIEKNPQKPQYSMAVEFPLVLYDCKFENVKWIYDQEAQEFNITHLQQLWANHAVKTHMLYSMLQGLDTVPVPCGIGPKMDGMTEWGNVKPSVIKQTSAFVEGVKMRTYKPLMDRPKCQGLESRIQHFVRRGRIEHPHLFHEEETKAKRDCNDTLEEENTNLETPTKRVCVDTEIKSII
Chain of UniProt Q15004 (Q15004 whole entry, looked up): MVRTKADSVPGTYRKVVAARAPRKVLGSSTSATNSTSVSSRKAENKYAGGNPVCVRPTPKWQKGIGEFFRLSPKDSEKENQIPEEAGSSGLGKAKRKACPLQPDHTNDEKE
Chain of UniProt Q9Y5K3 (Q9Y5K3 whole entry, looked up): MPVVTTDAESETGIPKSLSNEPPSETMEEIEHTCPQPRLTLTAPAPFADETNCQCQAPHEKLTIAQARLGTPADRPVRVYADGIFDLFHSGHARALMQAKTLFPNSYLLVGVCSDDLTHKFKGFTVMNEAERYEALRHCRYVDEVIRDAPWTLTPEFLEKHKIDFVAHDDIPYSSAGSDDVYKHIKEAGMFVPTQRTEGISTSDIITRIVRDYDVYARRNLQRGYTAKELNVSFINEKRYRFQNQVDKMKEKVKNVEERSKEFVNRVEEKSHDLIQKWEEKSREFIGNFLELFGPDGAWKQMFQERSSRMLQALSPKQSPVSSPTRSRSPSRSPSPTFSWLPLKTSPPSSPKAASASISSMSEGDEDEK
Chain of UniProt Q03393 (Q03393 whole entry, looked up): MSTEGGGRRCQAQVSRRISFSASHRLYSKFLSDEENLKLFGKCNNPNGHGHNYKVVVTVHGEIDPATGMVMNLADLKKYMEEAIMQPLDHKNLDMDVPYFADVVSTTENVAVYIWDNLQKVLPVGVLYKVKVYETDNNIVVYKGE
Chain of UniProt O00764 (O00764 whole entry, looked up): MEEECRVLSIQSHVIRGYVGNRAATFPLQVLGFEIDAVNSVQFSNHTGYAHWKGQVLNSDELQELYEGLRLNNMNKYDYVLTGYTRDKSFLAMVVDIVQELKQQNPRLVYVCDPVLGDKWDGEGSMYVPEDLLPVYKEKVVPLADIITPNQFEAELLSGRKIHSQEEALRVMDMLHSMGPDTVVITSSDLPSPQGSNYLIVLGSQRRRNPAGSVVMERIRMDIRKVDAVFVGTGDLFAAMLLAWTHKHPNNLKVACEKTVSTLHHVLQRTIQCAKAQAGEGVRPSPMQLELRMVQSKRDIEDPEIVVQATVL

| Target | log2 fold change (nilotinib) | log2 fold change [1] | log2 fold change (dasatinib) | log2 fold change [2] | log2 fold change [3] | log2 fold change (quisinostat) | log2 fold change (tipifarnib) | log2 fold change [4] | log2 fold change [5] | log2 fold change [6] | log2 fold change [7] | log2 fold change (vorinostat) | log2 fold change (silmitasertib) | log2 fold change [8] | log2 fold change (entospletinib) |
| --- | --- | --- | --- | --- | --- | --- | --- | --- | --- | --- | --- | --- | --- | --- | --- |
| PDXK (UniProt O00764) | 0.123 | -0.031 | 0.005 | 0.055 | -0.003 | -0.03 | 0.012 | -0.008 | -0.008 | -0.023 | -0.005 | 0.073 | -0.008 | 0.026 | -0.009 |
| PTS (UniProt Q03393) | 0.172 | 0.024 | 0 | -0.018 | 0.082 | -0.083 | 0.112 | 0.126 | 0.006 | -0.077 | 0.053 | 0.006 | 0.009 | -0.151 | 0.032 |
| PIKFYVE (UniProt Q9Y2I7) | 0.017 | -0.017 | -0.022 | -0.015 | 0.009 | -0.014 | -0.035 | 0.007 | 0.027 | -0.005 | 0.031 | -0.476 (active) | 0.03 | -0.026 | -0.014 |
| PPP3CA isoform 2 (UniProt Q08209) | 0.241 (active) | 0.121 | 0.027 | -0.082 | -0.03 | -0.051 | 0.037 | 0.048 | -0.005 | -0.002 | 0.006 | 0.042 | 0.014 | -0.025 | 0.066 |
| POLD3 (UniProt Q15054) | 0.03 | -0.014 | -0.002 | 0.029 | 0.007 | -0.049 | 0.002 | 0.013 | 0.018 | -0.027 | 0.045 | -0.335 (active) | -0.02 | -0.03 | 0.011 |
| PTK2 (UniProt Q05397) | -0.032 | 0.235 | 0.083 | 0.078 | 0.18 | -0.038 | -0.046 | 0.373 | 0.081 | 0.021 | -0.017 | -0.137 | 0 | -0.056 | 0.175 |
| PRKACB isoform 2 (UniProt P22694) | -0.076 | 0.818 (active) | 0.025 | 0.091 | -0.028 | -0.033 | -0.063 | 0.538 (active) | 0.177 | -0.025 | -0.014 | -0.018 | 0.054 | 0.002 | 0.042 |
| PLK1 (UniProt P53350) | 0.014 | -0.073 | -0.004 | 0.008 | -0.015 | -0.021 | 0.032 | -0.193 | -0.043 | 0.01 | 0.027 | -0.638 (active) | 0.005 | 0.022 | 0.072 |
| PUS3 (UniProt Q9BZE2) | -0.019 | 0.045 | -0.063 | -0.042 | 0.145 | 0.078 | -0.007 | -0.003 | 0.023 | 0.075 | 0.051 | -0.527 (active) | 0.11 | 0.017 | -0.041 |
| PTPN1 (UniProt P18031) | -0.001 | 0.019 | -0.062 | 0.007 | 0.027 | -0.051 | -0.032 | 0.039 | 0.026 | 0.021 | -0.005 | -0.29 (active) | 0.04 | 0.012 | 0.048 |
| PRKCB isoform 2 (UniProt P05771) | -0.014 | 0.256 (active) | -0.06 | -0.093 | -0.007 | 0.017 | -0.038 | -0.416 (active) | 0.181 | -0.037 | 0.046 | -0.145 | 0.012 | -0.164 | 0.004 |
| PCBD2 (UniProt Q9H0N5) | 0.01 | -0.045 | 0.011 | -0.063 | 0.051 | -0.08 | -0.101 | 0.033 | 0.069 | -0.066 | 0.008 | 0.034 | 0.01 | -0.006 | 0.003 |
| PCYT1B (UniProt Q9Y5K3) | -0.079 | -0.003 | 0 | 0.022 | -0.026 | 0.039 | 0.047 | -0.023 | -0.008 | 0.054 | -0.03 | 0.064 | -0.062 | -0.027 | 0.002 |
| PPP4R2 (UniProt Q9NY27) | 0.012 | 0.018 | 0.029 | 0.005 | -0.028 | -0.009 | -0.042 | -0.011 | 0.009 | -0.01 | -0.007 | -0.053 | -0.016 | 0.023 | -0.001 |
| PTK2 isoform 2 (UniProt Q05397) | – | – | 0.014 | – | 0.102 | – | – | – | 0.034 | -0.168 | – | -0.056 | 0.046 | – | 0.007 |
| PFKFB4 (UniProt Q16877) | – | – | 0.009 | – | -0.045 | 0.059 | – | -0.024 | 0.015 | 0.013 | 0.007 | -0.369 (active) | 0 | -0.031 | 0.051 |
| PCBP2 (UniProt F8W0G4) | 0.034 | -0.092 | -0.138 | -0.154 | 0 | – | -0.298 | – | – | 0.053 | 0.083 | -0.058 | 0.025 | – | -0.088 |
| PIK3CG (UniProt P48736) | 0.004 | -0.022 | – | 0.079 | 0.097 | -0.139 | 0.003 | 0.013 | – | -0.017 | -0.111 | -0.037 | 0.04 | -0.027 | -0.073 |
| NA (UniProt Q4G0T1) | – | – | 0.054 | – | 0.095 | 0.034 | – | 0.054 | – | 0.062 | – | -0.027 | 0.092 | -0.036 | – |
| POM121C (UniProt A8CG34) | – | – | – | – | – | – | – | – | 0.022 | -0.09 | – | 0.077 | -0.196 | – | – |
| PCLAF (UniProt Q15004) | -0.115 | 0.081 | 0.001 | 0.02 | -0.087 | -0.044 | 0.018 | -0.018 | – | 0.094 | 0.022 | -0.29 (active) | -0.029 | -0.025 | 0.009 |
| PDE4DIP (UniProt E9PS60) | -0.074 | 0.052 | -0.158 | -0.045 | -0.073 | -0.256 | 0.081 | -0.205 | – | -0.025 | 0.002 | -0.157 | 0.082 | 0.039 | 0.103 |
| PMS1 (UniProt P54277) | -0.022 | 0 | -0.011 | -0.001 | 0.017 | -0.086 | 0.058 | 0.041 | – | -0.029 | 0.01 | -0.342 (active) | 0.018 | 0.026 | -0.011 |
